Compound activity (PubChem BioAssay)
An excerpt weighted towards active compounds, which were near 2.7% of everything screened.
A549 tox: A549 cytotoxicity, counter-screen for Nrf2 inhibitors; A549 ARE-Fluc cells, CellTiter-Fluor viability, 18-24 h; Potency, µM (top dose mostly 46 µM), usual class: inhibitors; 390,000 compounds, 0.16% hits; AID 504648
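A549 ARE-Fluc cells in 5% FBS OPTI-MEM, 5000 cells/well, rested 2 h then exposed to compounds in concentration-response for 18-24 h at 37 °C. Viability by CellTiter-Fluor fluorescence (Ex 405/Em 525) after 30 min; luciferase luminescence (BugLite, 15 min, RT) read afterwards.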
IDH1 R132H inh: human IDH1 R132H inhibition; O75874; IDH1-R132H enzyme, NADPH consumption, diaphorase/resazurin fluorescence; Potency, µM (top dose mostly 76.6 µM), actives largely listed as inhibitors; 390,000 compounds, 0.093% hits; AID 602179; further: nearly all actives have a fitted effect of over 65% in size
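IDH1-R132H (0.5 ug/mL dispensed) in pH 7.5 Tris buffer was preincubated 30 min with compound, then given a substrate mix of 0.016 mM NADPH and 2 mM alpha-KG for 80 min at room temperature; remaining NADPH was read by diaphorase/resazurin fluorescence.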
LDHA block: blocks human lactate dehydrogenase A; purified LDHA, NADH/diaphorase-resazurin fluorescence; hits give low values; activity change, % (values are at about 110 or 230 µM); 480,000 compounds, 0.15% hits; in the data active means activity change below about -30%; inconclusive means mostly about -25% to -30%
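Remaining NADH was detected by diaphorase (0.133 mg/mL) converting 37 µM resazurin to fluorescent resorufin, read at 0 and 20 minutes. The preceding 5-minute room-temperature reaction used 2 nM LDHA, 0.2 mM sodium pyruvate and 0.06 mM NADH at pH 7.4.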
Nrf2 block: blocks Nrf2 signaling | A549 ARE-Fluc reporter, luciferase luminescence, 18-24 h | Potency, µM (highest dose often 46 µM), usual class: inhibitors | 360,000 compounds, 2.1% hits; further: nearly all actives have a fitted effect of over 60% in size
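Two sequential reads on A549 ARE_Fluc cells exposed to compound for 18-24 h: a CellTiter-Fluor fluorescence read for viability, then a luciferase luminescence read for Nrf2/ARE activity.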
ALOX12 inh: inhibitors of human 12S-lipoxygenase ALOX12. P18054. purified 12hLO, xylenol orange hydroperoxide absorbance. Potency, µM (top dose mostly 108 µM), usual class: inhibitors. 580,000 compounds, 1.1% hits
Target sequence (P18054 whole entry, looked up): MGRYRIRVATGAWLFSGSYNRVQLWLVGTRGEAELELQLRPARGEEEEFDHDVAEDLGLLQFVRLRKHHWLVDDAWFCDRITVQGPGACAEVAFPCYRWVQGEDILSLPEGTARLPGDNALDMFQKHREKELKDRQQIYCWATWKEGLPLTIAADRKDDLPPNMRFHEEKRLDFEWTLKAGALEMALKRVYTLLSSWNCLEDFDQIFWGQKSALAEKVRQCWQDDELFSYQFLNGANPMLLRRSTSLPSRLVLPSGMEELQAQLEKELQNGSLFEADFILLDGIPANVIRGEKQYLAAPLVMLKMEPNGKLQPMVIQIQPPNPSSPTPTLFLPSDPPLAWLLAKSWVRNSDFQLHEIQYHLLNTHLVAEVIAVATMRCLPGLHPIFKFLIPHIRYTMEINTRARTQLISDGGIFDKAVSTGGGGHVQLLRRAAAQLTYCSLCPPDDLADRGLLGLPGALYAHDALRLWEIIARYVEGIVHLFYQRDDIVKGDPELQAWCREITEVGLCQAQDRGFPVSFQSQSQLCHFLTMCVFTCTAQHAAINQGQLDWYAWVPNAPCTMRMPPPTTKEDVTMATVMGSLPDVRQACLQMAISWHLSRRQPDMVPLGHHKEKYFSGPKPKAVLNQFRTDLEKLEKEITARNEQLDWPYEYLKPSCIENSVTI
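Purified human 12hLO at 150 nM in 25 mM Hepes, 0.01% Triton X-100, pH 7.0, preincubated 15 min at room temperature with compound. Reaction started with 40 uM arachidonic acid, 30 min at room temperature. Hydroperoxide measured by Fe-xylenol orange, 573/405 nm absorbance ratio.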
Nrf2 activator: activators of Nrf2 (ARE) signaling. AREc32 ARE-luciferase reporter (MCF7-derived line), luminescence, 24 h. Potency, µM (top dose mostly 46.1 µM), most hits filed as activators. 410,000 compounds, 0.31% hits. AID 624171; further: nearly all actives have a fitted effect of over 65% in size
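Steps: seed AREc32_Fluc cells (1000/well, 5% FBS OPTI-MEM); incubate overnight at 37 deg C; add 23 nL compound; incubate 24 hr; add Steady-Glo; hold 30 min RT; read luminescence.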
Large screens that a line does not name were inactive. Unless noted, the call rests on the fitted dose curve; in most records, active means well fitted curve in the direction sought with a large enough effect; inconclusive means small, poorly fitted or top-dose-only effect, or another doubt; inactive means no such curve, though single readings can be large; an effect the other way counts as inactive or inconclusive.

COc1ccc(N2CCN(C(=O)CCc3ccc(S(=O)(=O)NCC(C)C)cc3)CC2)cc1	Nrf2 block 25.9µM, ALOX12 inh inconclusive
Cc1ccc(SCc2cc(=O)c3c(=O)n(-c4ccccc4)[nH]c3[nH]2)cc1	ALOX12 inh 35µM
C#CCOCCOCCOCCNc1nc(N2CCN(C(=O)Cn3cc(CCCN=C(N)N)nn3)CC2)nc(N2CCN(C(=O)[C@H](CCCCN)n3cc(CC(C)O)nn3)CC2)n1 (some centres undefined)	ALOX12 inh inconclusive
Fc1ccc(N/N=C/c2ccc(F)c(F)c2)c(F)c1	ALOX12 inh 7.9µM (no result: A549 tox, IDH1 R132H inh, Nrf2 block, Nrf2 activator)
Cc1cc(OCCN2CC(C)OC(C)C2)ccc1[N+](=O)[O-] (centres undefined)	ALOX12 inh inconclusive
COCCSc1ccccc1C(=O)Nc1nnc(C)s1	ALOX12 inh 11µM
CC(=O)Nc1ccc(N=Nc2ccccc2)cc1[N+](=O)[O-]	Nrf2 block inconclusive, Nrf2 activator 7.94µM
COC(=O)c1c(C)[nH]c(C(=O)N2CCCC2c2cc(OC)ccc2OC)c1C (centres undefined)	none (no result: A549 tox, IDH1 R132H inh, Nrf2 block, Nrf2 activator)
Cn1c(=O)c2c(nc(NCc3ccc4c(c3)OCO4)n2Cc2ccc(F)cc2)n(C)c1=O	Nrf2 block 23µM
CC(/C=N/n1c(-c2ccncc2)n[nH]c1=S)=C\c1ccco1	ALOX12 inh 7.08µM, Nrf2 activator 7.08µM
CN1CC(=O)N(C2CCNCC2)Cc2c(NCCc3cccc(F)c3)ncnc21	ALOX12 inh 18µM (no result: A549 tox, IDH1 R132H inh, LDHA block, Nrf2 block, Nrf2 activator)
CCc1cccc(CC)c1NC(=O)COC(=O)c1ccc2ccccc2n1	ALOX12 inh 6.31µM (no result: A549 tox, IDH1 R132H inh, Nrf2 block, Nrf2 activator)
COCCSc1ccccc1C(=O)Nc1ccccc1C(C)C	ALOX12 inh inconclusive
Cc1nnc2n1CCC(N(C)S(=O)(=O)c1cn(C)cn1)CC2 (centres undefined)	none (no result: A549 tox, IDH1 R132H inh, LDHA block, Nrf2 block, Nrf2 activator)
OC1CCCN(c2c3c(nc4cc(-c5cccc(Cl)c5)nn24)CCC3)C1 (centres undefined)	Nrf2 block 4.61µM
Cc1cc(OCCN2CCC(Cc3ccccc3)CC2)ccc1[N+](=O)[O-]	ALOX12 inh 6.3µM
CC1=NOC(=O)/C1=C\c1ccc(-c2cccc(Cl)c2)o1	IDH1 R132H inh 37µM (no result: ALOX12 inh)
Cc1cc(C(=O)Nc2ccccc2C)c2ccccc2n1	none
CC(/C=N/n1c(-c2ccc(C)cc2)n[nH]c1=S)=C\c1ccco1	ALOX12 inh inconclusive, Nrf2 activator inconclusive
Cc1ccc(/C=C/C(=O)c2ccccc2)o1	ALOX12 inh 14.1µM (no result: A549 tox, IDH1 R132H inh, Nrf2 block, Nrf2 activator)
COc1cc(/C=C(/C#N)c2ccc(Cl)cc2)cc(OC)c1OC	none (no result: A549 tox, IDH1 R132H inh, Nrf2 block, Nrf2 activator)
O=C(Nc1nc2ccccc2[nH]1)c1cccc(Cl)c1	Nrf2 block inconclusive, Nrf2 activator 5.01µM
Cc1ccnc(NC(=O)c2cc(C)nc3ccccc23)c1	none (no result: A549 tox, IDH1 R132H inh, Nrf2 block, Nrf2 activator)
COc1ccc2cc(C(=O)NCC3CC3)c(C)nc2c1	ALOX12 inh inconclusive (no result: A549 tox, IDH1 R132H inh, Nrf2 block, Nrf2 activator)
CCC(C)NC(=O)C1COC2(CCN(C(=O)c3cccc(Cl)c3)CC2)N1C(=O)c1ccccc1C (centres undefined)	none (no result: A549 tox, IDH1 R132H inh, LDHA block, Nrf2 block, Nrf2 activator)
O=c1[nH]c(O)c(/C=C2\C=Nc3ccccc32)[nH]1	A549 tox inconclusive, Nrf2 block inconclusive, ALOX12 inh inconclusive, Nrf2 activator 4µM
CCCCN(Cc1ccccc1)c1ccc(NS(=O)(=O)c2ccc(F)cc2)cc1C(=O)O	ALOX12 inh 3.98µM (no result: A549 tox, IDH1 R132H inh, Nrf2 block, Nrf2 activator)
CCN1CCN(Cc2cc(=O)oc3cc(-c4ccccc4)c(O)cc23)CC1	ALOX12 inh 32µM (no result: A549 tox, IDH1 R132H inh, Nrf2 block, Nrf2 activator)
Cc1ccc(-n2c(SCC(=O)Nc3ccc(F)c(Cl)c3)nc3c(=O)[nH]cnc32)cc1	ALOX12 inh inconclusive (no result: A549 tox, IDH1 R132H inh, Nrf2 block, Nrf2 activator)
O=C(O)c1ccc(Nc2nc(-c3cc4ccccc4oc3=O)cs2)cc1O	ALOX12 inh 40µM
COC(=O)c1ccccc1NC(=O)COc1ccccc1[N+](=O)[O-]	Nrf2 block inconclusive, Nrf2 activator 5.01µM
